Assays:
Conditions in all cases: concentration: 1 μM, replicates: in singlicate; n = 1
[1] = test system: JAK1(JH2domain-pseudokinase)
[2] = test system: JAK2(JH1domain-catalytic)
[3] = test system: JAK3(JH1domain-catalytic)
JNK1 = test system: T1, JNK1
T1 construct: gene MAPK8

JNK2 = test system: T2, JNK2
T2 construct: gene MAPK9

JNK3 = test system: T3, JNK3
T3 construct: gene MAPK10

KIT-autoinhibited = test system: KIT-autoinhibited
KIT = test system: KIT
LATS1 = test system: LATS1
LATS2 = test system: LATS2
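Also: KINOMEscan kinase panel screen.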

SMILES | %Inh [1] | %Inh [2] | %Inh [3] | %Inh (JNK1) | %Inh (JNK2) | %Inh (JNK3) | %Inh (KIT-autoinhibited) | %Inh (KIT) | %Inh (LATS1) | %Inh (LATS2)
O=C(Nc1cccc(Oc2ccc3nc(NC(=O)C4CC4)cn3n2)c1)c1ccccc1C(F)(F)F | 7% | 43% | 29% | 0% | 0% | 0% | 91.5% | 100% | 0% | 0%
Cl.Cl.NCC(C(=O)Nc1cc(Br)c(-c2ccnc3[nH]ccc23)s1)c1ccccc1 (stereo not shown) [GSK1269851] | 0% | 78% | 100% | 15% | 7% | 0% | 2% | 12% | 62% | 80%
Oc1cc(Nc2ccnc3cc(I)ccc23)ccc1F [GW552771] | 0% | 7% | 0% | 32% | 43% | 28% | 0% | 70% | 0% | 0%
CN(C)Cc1ccc(-c2ccc3c(Nc4ccc(Oc5ccccn5)cc4)ccnc3c2)o1 [GW567148] | 0% | 18% | 0% | 19% | 4% | 0% | 0% | 92.8% | 0% | 0%
O=c1[nH]cc(-c2ccc(N3CCOCC3)cc2)c2sc(-c3cn[nH]c3)cc12 [GSK2276055] | 77% | 100% | 39% | 24% | 14% | 10% | 22% | 76% | 0% | 62%
COc1cc(Nc2nccc(N3CCC(NC(=O)Nc4cccc(C(C)=O)c4)C3)n2)cc(OC)c1OC (stereo not shown) [GSK1379753] | 11% | 91.4% | 0% | 41% | 29% | 49% | 0% | 86% | 0% | 0%
FC(F)(F)c1ccc(/C=C/c2cncnc2Nc2ccc3[nH]c(Cc4ccccc4)nc3c2)cc1 [GW709199] | 2% | 65% | 0% | 0% | 0% | 0% | 0% | 0% | 19% | 0%
COc1ccc(CNC(=O)NC2CCN(c3ccnc(Nc4ccc(F)cc4)n3)CC2)cc1 [GSK1379788] | 0% | 9% | 0% | 11% | 5% | 0% | 0% | 19% | 7% | 8%
CNC(=O)c1ccccc1Nc1nc(Nc2ccc(N3CCOCC3)cc2)ncc1Cl.Cl [GSK1576028] | 99.9% | 99% | 100% | 100% | 100% | 100% | 10% | 92.4% | 32% | 92.1%
Cc1ccc(C(=O)N2CC[C@@H](O)C2)cc1-n1c(C)cc(OCc2ccc(F)cc2F)c(Br)c1=O | 48% | 0% | 1% | 14% | 0% | 0% | 0% | 87% | 0% | 0%
Nc1n[nH]c2cnc(-c3ccccc3)cc12 [SB-642124] | 0% | 75% | 91% | 13% | 0% | 6% | 12% | 0% | 0% | 2%
Cn1cc(-c2[nH]c3cc(NC(=O)[C@H](N)C4CCCCC4)cc4c3c2C=NNC4=O)cn1 | 100% | 98.7% | 99.5% | 0% | 0% | 0% | 28% | 99.9% | 90.4% | 100%
Cc1cccc(Nc2nc(N[C@H]3CCNC3)ncc2C(N)=O)c1.Cl [GSK2197149] | 88% | 58% | 3% | 67% | 29% | 34% | 0% | 94.9% | 0% | 0%
COC(=O)Nc1nc2ccc(Oc3ccc(NC(=O)Nc4cc(C(F)(F)F)ccc4F)cc3)cc2n1C.Cl [GW692089] | 0% | 22% | 0% | 2% | 37% | 0% | 5% | 100% | 0% | 0%
Nc1ncc(-c2cccnc2)c2scc(-c3ccc4c(c3)CCN4C(=O)Cc3ccccc3)c12 [GSK683281] | 1% | 14% | 0% | 22% | 37% | 9% | 7% | 98.5% | 0% | 19%
COc1cc2c(cc1OCCN1CCNCC1)ncc1c3ccc(C#N)cc3[nH]c21 | 45% | 64% | 85% | 13% | 0% | 0% | 55% | 70% | 0% | 42%

— publication PMC5540273 (PLoS ONE, 2017)
